Measured values reported in PubChem BioAssay (NCI).
Compounds without any hit were thinned out: in the full panel of roughly 83,000, 20% have a hit.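 Results are percent growth after 48 hours of single-concentration exposure. 100 means growth as in untreated cells, lower positive values show inhibition; negative values down to -100 show cell death.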 Values without a mark were called inactive. Calls of active or inactive are those of the source.

These molecules were tested on SNB-75 CNS (assay: NCI-60 one-dose screen, 48 h (100 = growth as untreated, 0 = no growth, -100 = all killed)). Settings: 10 µM unless noted.
Procedure: Growth inhibition of the SNB-75 human tumor cell line is measured as a screen for anti-cancer activity. Cells are grown in 96 well plates and exposed to the test compound for 48 hours. Compounds are tested at a single concentration, which is 10^-5 M for most compounds. The reported endpoint is percent growth (GI% or GIPRCNT), where numbers from 0 - 100% represent growth inhibition, and numbers from -100% - 0 represent cell death. For example, a value of 40 represents 60% growth inhibition. A value of 0 means no net growth occurred over the course of the experiment. A value of -40 indicates 40% of cells at the beginning of the experiment died by the end of the experiment. A value of -100 means all cells are dead at the end of the experiment.
NCI-60 Human Tumor Cell Lines Screen was performed using the standard one-dose NCI protocol, which is described in more detail at https://dtp.cancer.gov/discovery_development/nci-60/default.htm.
Compounds with GIPRCNT values below 10 were considered active. Activity score was based on GIPRCNT using the following formula: […]
Score is 0 for GIPRCNT values of 100 or above, 50 for GIPRCNT values of 0, and 100 for GIPRCNT values of -100.
`Cn1c(/C=C(\C#N)c2cccc(C(F)(F)F)c2)nc2c(N3CCOCC3)nc(Cl)nc21` was tested, and the growth was -22.7% (active).
For `O=C(NC(=S)Nc1cccc(NC(=S)NC(=O)c2ccccc2)c1)c1ccccc1`, the growth was -2.29% (active).
`COc1ccc(Nc2cc(C)nc(NCc3ccccc3)n2)cc1` showed a growth of 49%.
For `Nc1ccc(-n2c(=O)oc3ccc(Cl)cc3c2=O)c(Cl)c1`, the growth was -41.3% (active).
With `COc1cc(C=C2C(=O)N(C)C(=O)N(C)C2=O)cc(CN2CCCCC2)c1O` the growth was 89.8%.
For `COC(=O)c1c2c(c(C)[n+]([O-])c1C)C(=O)C(NCc1ccc(F)c(F)c1)=CC2=O`, the growth was 83.6%.
`Cn1cc(-c2ccc3ncc(-c4ccc(CC(=O)Nc5cc(C(C)(C)C)no5)cc4)nc3c2)cn1` was tested, and the growth was 43.7%.
In the case of `COC(=O)/C(=C\c1c(C)[nH]c2ccccc12)S(=O)(=O)c1ccccc1`, the growth is reported as -8.87% (active).
`COC(=O)/C(CCC=C(C)C)=C1\[C@@H](OC(C)=O)C[C@@]2(C)[C@H]1C[C@@H](O)[C@H]1[C@@]3(C)CC[C@H](NCc4ccccc4)[C@@H](C)[C@@H]3CC[C@@]12C` was tested, and the growth was 65.1%.
`COc1ccc(Nc2nc(N/N=C/c3ccc(O)cc3)nc(Nc3ccc([N+](=O)[O-])cc3)n2)cc1` showed a growth of 104%.
`Cc1nc2ccccc2c(/C=C/c2ccccc2)c1C(=O)/C=C/c1ccc(Cl)cc1` was tested, and the growth was 57.8%.
In the case of `C#CCn1cc(C=C2C(=O)NC(=O)NC2=O)c2cc(Cl)ccc21`, the growth is reported as 92.9%.
In the case of `CCCc1c(C)c2sc(=O)[nH]c2[nH]c1=O`, the growth is reported as 99.1%.
With `O=C(CCc1nnc2sc(-c3ccc(Cl)cc3Cl)nn12)c1nc2ncccc2[nH]1` the growth was 35.3%.
`CCOC(=O)c1cc2c(n1Cc1cc(OC)c(OC)c(OC)c1)-c1oncc1CCC2` gave a growth of 20.2%.
For `O=Nc1c(O)ccc2ccccc12.O=Nc1c(O)ccc2ccccc12.O=Nc1c([O-])ccc2ccccc12.[Fe+3]`, the growth was 72.7%.
In the case of `COc1ccc(-n2c(C(O)c3ccccc3)n[nH]c2=S)cc1` (stereo not given), the growth is reported as 89.6%.
For `O=c1oc2ccc(F)cc2c(=O)n1-c1ccc(I)cc1F`, the growth was -15.3% (active).
`CN1CCN(Cc2ccc(NC(=O)c3cncc(C#Cc4nc(N)nc5[nH]ncc45)c3)cc2C(F)(F)F)CC1` showed a growth of 85%.
`CCOC(=O)c1ccc2[nH]c(-c3ccccc3)cc(=O)c2c1` was tested, and the growth was 72.3%.
Work on `CCOC(=O)C1=CN(C)C=C(C(=O)OCC)C1c1cc(Br)c(OCC)c(OC)c1` yielded a growth of 43.5%.
For `O=Cc1c(OCc2cnnn2CC(=O)Nc2ccc(Br)cc2)ccc2ccccc12`, the growth was 72.6%.
`Cc1ccc(NCCNCC(O)CO)c2c(=O)c3ccccc3sc12` (stereo not given) showed a growth of 44.6%.
`Clc1ccc(COc2ccc(Nc3ncnc4onc(-c5ccccc5)c34)cc2)cc1` gave a growth of 67.8%.
With `COc1cccc(C2=NN3C(C2)c2ccccc2OC3c2ccc(/C=C3\SC(=O)NC3=O)cc2)c1` (stereo not given) the growth was 95%.
Work on `COc1ccccc1C(=O)/C=C/c1ccccc1` yielded a growth of 88.5%.
`NC1C(N)C(N)C1N` (stereo not given) showed a growth of 71.8%.
`N#C/C(=C\c1c(-c2ccccc2)[nH]c2ccccc12)C(=O)c1ccccc1` showed a growth of 16.8%.
With `CCOC(=O)C(CC(=O)O)=C(C(=O)OCC)C(=O)OCC` the growth was 91.8%.
`O=C1C(Cl)=C(NCc2ccco2)C(=O)c2ccccc21` was tested, and the growth was 87.1%.
`COc1ccc(C2Nc3nc(OC)n(C)c(=O)c3N=C3c4ccccc4C(=O)C32)cc1` (stereo not given) was tested, and the growth was 77.4%.
Work on `O=C(Nc1ccc(-c2nc3cc4ccccc4cc3[nH]2)cc1)c1cccc(Br)c1` yielded a growth of 66.2%.
In the case of `CCC(C)(C)C(=O)O[C@H]1C[C@@H](C)C=C2C=C[C@H](C)[C@H](CC[C@@H]3CC=CC(=O)O3)[C@H]21`, the growth is reported as 80.4%.
`CCN(CCO)CCNc1ccc(C)c2sc3cc(Cl)ccc3c(=O)c12` showed a growth of 62.5%.
Molecule `Cc1nc2ccccc2c(/C=C/c2ccc(F)cc2)c1C(N)=O` has a growth of 85.4%.
`O=C(/C=C/c1ccc(Cl)cc1)c1ccc(Nc2nc(NCCO)nc(N3CCOCC3)n2)cc1` was tested, and the growth was 64.6%.
Work on `COc1nccc2cc3c(=O)n4c(cc5ccccc54)c(=O)n3c12` yielded a growth of 89.2%.
`CCN(CC)c1cc(C)c2cc(NC(=O)c3cccc(OC)c3)ccc2n1` was tested, and the growth was 81.6%.
With `O=Cc1c(OCc2cnnn2CC(=O)Nc2ccc(Cl)cc2)ccc2ccccc12` the growth was 81.3%.
Molecule `Cc1cccc2c(=O)c3c(sc12)c(N1CCNCC1)nc1ccccc13` has a growth of 50%.
